The panel holds about 79,000 compounds, 15% with a hit somewhere; the sample as a whole holds those more often. A number with no mark means an inactive call. Activity calls are given as the source filed them. Cut-off read from the data, not from the text of the source: active = growth inhibition above about 70%; inactive = the rest.

Assay [1] in a line: NCI Yeast Anticancer Drug Screen. Data for the rad50 strain (AID 155).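 Note: 0% = growth of vehicle-only cultures of the same strain.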 Particulars: S. cerevisiae rad50 strain growth inhibition, hits give high values. Summed up:
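Genetically altered yeast (DNA repair pathway); compound treatment; growth inhibition vs vehicle ctrl.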

Assay [2] is described as follows: NCI Yeast Anticancer Drug Screen. Data for the mec2-1 strain (AID 157). Particulars: S. cerevisiae mec2-1 strain, hits give high values. The gist of the method: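 Cells of the genetically defined mec2-1 yeast strain are incubated with test compound. Inhibition of growth is calculated against vehicle-treated controls.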
The nature of assay [3]: NCI Yeast Anticancer Drug Screen. Data for the sgs1 mgt1 strain (AID 161).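 Note: 0% = growth of cultures given vehicle only.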 Particulars: S. cerevisiae sgs1 mgt1 strain, hits give high values. The gist of the method:
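Test agents were incubated with a DNA-repair-mutant yeast strain. Growth was then read and compared against vehicle-treated controls.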

Assay [4] in a line: NCI Yeast Anticancer Drug Screen. Data for the cln2 rad14 strain (AID 165).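 Note: 0% = growth equal to vehicle treated cultures.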 Particulars: S. cerevisiae cln2 rad14 strain, hits give high values. Summed up:
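The screen exposed genetically defined yeast (cln2 rad14) to test compounds and scored growth inhibition relative to vehicle-treated controls.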

Assay [5] is described as follows: NCI Yeast Anticancer Drug Screen. Data for the bub3 strain (AID 167). Particulars: S. cerevisiae bub3 mutant strain, hits give high values. The gist of the method: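 Yeast carrying a defined mutation is treated with each compound, and growth is compared with that of vehicle-exposed cells to give inhibition.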
Assay [6] is described as follows: NCI Yeast Anticancer Drug Screen. Data for the mlh1 rad18 strain (AID 175). The note with it: S. cerevisiae mlh1 rad18 strain growth inhibition, hits give high values. Summed up:
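Compound-treated yeast growth, normalised to vehicle controls. Strain bears defined DNA repair mutations.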

The mark [7] stands for this setting: at 5.0 µM (retest, dose inferred, filed as 0.5).
[8] abbreviates: at 50.0 µM (retest, dose inferred, filed as 5.0).

On to `CCCCCCCCCCOC1C(C(O)CNCCCN(C)C)OC2OC3(CCCCC3)OC21` (stereo not given), for which the growth inhibition in assay [1] (setting [7]) was 1%; in assay [1] (setting [8]) it was 97% (active); in assay [1] (at 50.0 µM), 91.9% (active); in assay [2] (setting [7]), -27%; in assay [2] (setting [8]) it was 98% (active); in assay [2] (at 50.0 µM), 93.2% (active). Besides, the growth inhibition was 7% in assay [3] (setting [7]); 98% (active) in assay [3] (setting [8]); 91% (active) in assay [3] (at 50.0 µM); 21% in assay [4] (setting [7]); 97% (active) in assay [4] (setting [8]); 90.3% (active) in assay [4] (at 50.0 µM). Further, the growth inhibition was -24% in assay [5] (setting [7]); 98% (active) in assay [5] (setting [8]); 89% (active) in assay [5] (at 50.0 µM); 5% in assay [6] (setting [7]); 97% (active) in assay [6] (setting [8]); 90.2% (active) in assay [6] (at 50.0 µM).
For `O=C(Oc1ccc(/C=C/[n+]2ccccc2)c(OC(=O)c2ccccc2)c1)c1ccccc1`, the growth inhibition is -4% in assay [1] (setting [7]); 93% (active) in assay [1] (setting [8]); 49.6% in assay [1] (at 50.0 µM); 14% in assay [2] (setting [7]); 97% (active) in assay [2] (setting [8]); 18.7% in assay [2] (at 50.0 µM). In addition, the growth inhibition in assay [3] (setting [7]) is -11%; in assay [3] (setting [8]), 95% (active); in assay [3] (at 50.0 µM), 70.2% (active); in assay [4] (setting [7]) it was -8%; in assay [4] (setting [8]), 91% (active); in assay [4] (at 50.0 µM), 5.7%. The growth inhibition in assay [5] (setting [7]) was 1%; in assay [5] (setting [8]) it was 83% (active); in assay [5] (at 50.0 µM), -1.45%; in assay [6] (setting [7]), 7%; in assay [6] (setting [8]), 98% (active); in assay [6] (at 50.0 µM), 48.7%.
With `CCOC(=O)C1SC(=S)N(C)C1=O` (stereo not given), the growth inhibition in assay [1] (setting [7]) is 3%; in assay [1] (setting [8]), 99% (active); in assay [1] (at 50.0 µM), 99.2% (active); in assay [2] (setting [7]), -2%; in assay [2] (setting [8]), 99% (active); in assay [2] (at 50.0 µM) it was 99.5% (active). For the same compound, the growth inhibition in assay [3] (setting [7]) was 8%; in assay [3] (setting [8]), 99% (active); in assay [3] (at 50.0 µM), 99% (active); in assay [4] (setting [7]), -7%; in assay [4] (setting [8]), 99% (active); in assay [4] (at 50.0 µM), 99.1% (active). For the same compound, the growth inhibition in assay [5] (setting [7]) is -3%; in assay [5] (setting [8]), 98% (active); in assay [5] (at 50.0 µM), 99.4% (active); in assay [6] (setting [7]), 19%; in assay [6] (setting [8]), 98% (active); in assay [6] (at 50.0 µM), 99.4% (active).
On to `CCCCCCCC/C=C\CCCCCCCC(=O)OCCCCC`, for which the growth inhibition in assay [1] (setting [7]) is -7%; in assay [1] (setting [8]), 2%; in assay [1] (at 50.0 µM) it was 15.6%; in assay [2] (setting [7]), -5%; in assay [2] (setting [8]) it was 0%; in assay [2] (at 50.0 µM), 13.8%. Moreover, the growth inhibition in assay [3] (setting [7]) was -2%; in assay [3] (setting [8]), 18%; in assay [3] (at 50.0 µM), 17.2%; in assay [4] (setting [7]), -8%; in assay [4] (setting [8]), -10%; in assay [4] (at 50.0 µM) it was 60.8%. For the same compound, the growth inhibition in assay [5] (setting [7]) is -6%; in assay [5] (setting [8]) it was -8%; in assay [5] (at 50.0 µM) it was 40.5%; in assay [6] (setting [7]) it was 15%; in assay [6] (setting [8]), 11%; in assay [6] (at 50.0 µM), 33.6%.
For the compound `O=C(CN(Cc1ccccc1)Cc1ccccc1)N1CCc2c([nH]c3ccccc23)C1c1cccnc1` (stereo not given), the growth inhibition is 29% in assay [1] (setting [7]); 29% in assay [1] (setting [8]); 86.8% (active) in assay [1] (at 50.0 µM); 27% in assay [2] (setting [7]); 27% in assay [2] (setting [8]); 86.5% (active) in assay [2] (at 50.0 µM). Further, the growth inhibition was 8% in assay [3] (setting [7]); 8% in assay [3] (setting [8]); 84.1% (active) in assay [3] (at 50.0 µM); 19% in assay [4] (setting [7]); 19% in assay [4] (setting [8]); 88.3% (active) in assay [4] (at 50.0 µM). The growth inhibition was 11% in assay [5] (setting [7]); 11% in assay [5] (setting [8]); 87.5% (active) in assay [5] (at 50.0 µM); 32% in assay [6] (setting [7]); 32% in assay [6] (setting [8]); 85% (active) in assay [6] (at 50.0 µM).

The values are drawn from PubChem BioAssay (NCI).
